Where a name gives a salt, the structure may show the parent alone. ± gives the standard deviation.
Columns and labels:
Jurkat [1] = assay: mean cell size (FSC-A) relative to DMSO control (fraction of control); higher = larger cells; settings: 48 h
In short: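 Jurkat cells seeded at 600 cells/µl were incubated 1 h, then exposed for 48h to the Enzo Screen-Well FDA Approved Drug Library v2.0 at 25µM in 0.9% (v/v) final DMSO. Drugs that cut counts below 20% of controls were diluted 10-fold and retested, down to 25nM. Cell count and mean cell size (forward scatter area) were read on an Accuri C6 flow cytometer, relative to solvent-only controls. Plates held 6-12 controls; values are means of 3 biological replicates.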

Jurkat [2] = assay: cell count relative to DMSO control (fraction of control); higher = more cells (less growth inhibition); settings: 48 h

Structure (SMILES) | mean cell size (Jurkat [1]) | cell count (Jurkat [2])
N=C(N)NC(=O)Cc1c(Cl)cccc1Cl [Guanfacine·HCl] (concentration: 25 µM) | 0.956 ± 0.059 | 0.695 ± 0.13
Cc1cccc(Nc2ccccc2C(=O)O)c1C [Mefenamic Acid] (concentration: 25 µM) | 0.938 ± 0.025 | 0.655 ± 0.14
CCCc1cc(=O)[nH]c(=S)[nH]1 [Propylthiouracil] (concentration: 25 µM) | 1.02 ± 0.048 | 0.981 ± 0.1
CC(=O)OCC[N+](C)(C)C [Acetylcholine Chloride] (concentration: 25 µM) | 0.999 ± 0.056 | 0.68 ± 0.19
CN[C@H]1CC[C@@H](c2ccc(Cl)c(Cl)c2)c2ccccc21 [Sertraline·HCl] (concentration: 2.5 µM) | 1.008 ± 0.0063 | 0.853 ± 0.12
Cc1ccc(S(=O)(=O)NC(=O)NN2CCCCCC2)cc1 [Tolazamide] (concentration: 25 µM) | 1.03 ± 0.053 | 0.657 ± 0.12
N[C@@H](Cc1cc(I)c(Oc2cc(I)c(O)c(I)c2)c(I)c1)C(=O)O [Levothyroxine·Na] (concentration: 25 µM) | 1.02 ± 0.059 | 0.808 ± 0.087
O=C(O)c1cc(/N=N/c2ccc(S(=O)(=O)Nc3ccccn3)cc2)ccc1O [Sulfasalazine] (concentration: 25 µM) | 0.965 ± 0.024 | 0.914 ± 0.11
COc1ccc2cc([C@H](C)C(=O)O)ccc2c1 [Naproxen] (concentration: 25 µM) | 0.941 ± 0.041 | 0.661 ± 0.1
CCCCCCCCCC(=O)N[C@@H](Cc1c[nH]c2ccccc12)C(=O)N[C@H](CC(N)=O)C(=O)N[C@@H](CC(=O)O)C(=O)N[C@@H]1C(=O)NCC(=O)N[C@@H](CCCN)C(=O)N[C@@H](CC(=O)O)C(=O)N[C@H](C)C(=O)N[C@@H](CC(=O)O)C(=O)NCC(=O)N[C@H](CO)C(=O)N[C@@H]([C@H](C)CC(=O)O)C(=O)N[C@@H](CC(=O)c2ccccc2N)C(=O)O[C@@H]1C [Daptomycin] (concentration: 25 µM) | 0.975 ± 0.025 | 0.917 ± 0.039
O=C1C(=O)c2ccccc2C(O)=C1C1CCC(c2ccc(Cl)cc2)CC1 (stereo not drawn) [Atovaquone] (concentration: 25 µM) | 0.91 ± 0.015 | 0.462 ± 0.039
CN(C)CCC=C1c2ccccc2COc2ccccc21 [Doxepin·HCl] (concentration: 25 µM) | 0.978 ± 0.049 | 0.988 ± 0.13
O=C(NCC1CCCCN1)c1cc(OCC(F)(F)F)ccc1OCC(F)(F)F (stereo not drawn) [Flecainide Acetate] (concentration: 25 µM) | 0.97 ± 0.014 | 0.725 ± 0.033
CC(=O)OCC(=O)[C@@]1(O)CC[C@H]2[C@@H]3CCC4=CC(=O)CC[C@]4(C)[C@H]3C(=O)C[C@@]21C [Cortisone Acetate] (concentration: 25 µM) | 1.01 ± 0.028 | 0.823 ± 0.082
CN1CCCC(n2nc(Cc3ccc(Cl)cc3)c3ccccc3c2=O)CC1 (stereo not drawn) [Azelastine·HCl] (concentration: 25 µM) | 0.923 ± 0.037 | 0.457 ± 0.02
CNC(=O)c1cnn(-c2nc(N)c3ncn([C@@H]4O[C@H](CO)[C@@H](O)[C@H]4O)c3n2)c1 [Regadenoson] (concentration: 25 µM) | 0.991 ± 0.035 | 0.883 ± 0.11
CC(=O)O[C@]1(C(C)=O)CC[C@H]2[C@@H]3C=C(C)C4=CC(=O)CC[C@]4(C)[C@H]3CC[C@@]21C [Megestrol Acetate] (concentration: 25 µM) | 0.9825 ± 0.0053 | 0.704 ± 0.059
N=C(N)c1ccc(OCCCCCOc2ccc(C(=N)N)cc2)cc1 [Pentamidine Isethionate] (concentration: 25 µM) | 0.878 ± 0.021 | 0.601 ± 0.055
Cc1nc2n(c(=O)c1CCN1CCC(c3noc4cc(F)ccc34)CC1)CCCC2 [Risperidone] (concentration: 25 µM) | 0.95 ± 0.051 | 0.809 ± 0.13
CN(C)CCC(c1ccc(Br)cc1)c1ccccn1 (stereo not drawn) [Brompheniramine Maleate] (concentration: 25 µM) | 0.946 ± 0.034 | 1 ± 0.14
CC(C)[C@H](N)C(=O)OCCOCn1cnc2c(=O)nc(N)[nH]c21 [Valacyclovir·HCl] (concentration: 25 µM) | 0.987 ± 0.03 | 0.332 ± 0.065
NC(=O)NO [Hydroxyurea] (concentration: 25 µM) | 0.958 ± 0.017 | 1.06 ± 0.099
CCCN(CCC)CCc1cccc2c1CC(=O)N2 [Ropinirole·HCl] (concentration: 25 µM) | 0.974 ± 0.012 | 0.958 ± 0.1
C[N+]1(C)CCC(OC(=O)C(O)(c2ccccc2)C2CCCC2)C1 (stereo not drawn) [Glycopyrrolate Iodide] (concentration: 25 µM) | 0.995 ± 0.037 | 0.838 ± 0.061

— the supplement of paper PMC4709259
